Laboratory results taken from PubChem BioAssay AID1159580 (chemical genetic matrix, 2015).
Out of some 5,500 compounds screened, about 2,000 (36%) were called active. Another 18% or so got no clear call; they are omitted. Rule as the data show it: active = normalized growth mostly below about 0.91 (no sharp cut-off); inconclusive = no clear call, values can overlap the other calls; inactive = mostly above about 0.92. Some of the results follow.

Experiment: chemical genetic growth profiling, strain panel (AID 1159580);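 also: tested at 20 µM; growth read once vehicle control cultures reached saturation at 30 °C; 1 = growth at the plate median or of vehicle wells; lower values mean less growth of the strain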
Conditions: growth OD

Measured: normalized growth

Cc1c(Cl)cccc1Nc1ccccc1C(=O)O
inactive: S. cerevisiae deletion strains, locus YKL068W, hits give low values 0.954 | S. cerevisiae deletion strains, locus YLR357W, strain rsc2, hits give low values 0.93 | S. cerevisiae deletion strains, locus YNL250W, strain rad50, hits give low values 0.941 | S. cerevisiae deletion strains, locus YOL006C, strain TOP1, hits give low values 0.656 | S. cerevisiae deletion strains, locus YOL012C, strain htz1 0.632 | S. cerevisiae deletion strains, locus YPL055C, strain LGE1, hits give low values 0.794 | S. cerevisiae deletion strains, locus YPL106C, strain sse1, hits give low values 0.985 | S. cerevisiae deletion strains, locus YPR141C, strain kar3, hits give low values 0.95
active: S. cerevisiae deletion strains, locus YJR075W, strain HOC1, hits give low values 0.852 | S. cerevisiae deletion strains, locus YKL009W, strain mrt4, hits give low values 0.788 | S. cerevisiae deletion strains, locus YKL085W, strain MDH1 (second series), hits give low values 0.922 | S. cerevisiae deletion strains, locus YKL085W, strain MDH1, hits give low values 0.922 | S. cerevisiae deletion strains, locus YKL160W, strain elf1, hits give low values 0.764 | S. cerevisiae deletion strains, locus YKL190W, strain CNB1, hits give low values 0.863 | S. cerevisiae deletion strains, locus YKR001C, strain vps1, hits give low values 0.52 | S. cerevisiae deletion strains, locus YKR026C, strain gcn3, hits give low values 0.79 | S. cerevisiae deletion strains, locus YKR091W, strain srl3, hits give low values 0.829 | S. cerevisiae deletion strains, locus YLL001W, strain dnm1, hits give low values 0.814 | S. cerevisiae deletion strains, locus YLL026W, hits give low values 0.831 | S. cerevisiae deletion strains, locus YLL041C, strain sdh2, hits give low values 0.818 | S. cerevisiae deletion strains, locus YLR027C, strain aat2, hits give low values 0.819 | S. cerevisiae deletion strains, locus YLR039C, strain RIC1, hits give low values 0.537 | S. cerevisiae deletion strains, locus YLR058C, strain SHM2, hits give low values 0.849 | S. cerevisiae deletion strains, locus YLR102C, strain apc9, hits give low values 0.788 | S. cerevisiae deletion strains, locus YLR113W, strain HOG1, hits give low values 0.566 | S. cerevisiae deletion strains, locus YLR221C, strain rsa3, hits give low values 0.777 | S. cerevisiae deletion strains, locus YLR258W, strain gsy2, hits give low values 0.831 | S. cerevisiae deletion strains, locus YLR262C, strain YPT6 (second series), hits give low values 0.48 | S. cerevisiae deletion strains, locus YLR262C, strain YPT6, hits give low values 0.491 | S. cerevisiae deletion strains, locus YLR268W, strain sec22, hits give low values 0.724 | S. cerevisiae deletion strains, locus YLR320W, strain mms22, hits give low values 0.59 | S. cerevisiae deletion strains, locus YLR330W, strain CHS5, hits give low values 0.82 | S. cerevisiae deletion strains, locus YLR342W, strain FKS1 (second series), hits give low values 0.671 | S. cerevisiae deletion strains, locus YLR342W, strain FKS1, hits give low values 0.795 | S. cerevisiae deletion strains, locus YLR370C, strain arc18, hits give low values 0.808 | S. cerevisiae deletion strains, locus YLR371W, strain rom2, hits give low values 0.838 | S. cerevisiae deletion strains, locus YLR384C, strain iki3, hits give low values 0.832 | S. cerevisiae deletion strains, locus YLR418C, strain cdc73, hits give low values 0.591 | S. cerevisiae deletion strains, locus YML016C, strain PPZ1, hits give low values 0.857 | S. cerevisiae deletion strains, locus YML032C, strain rad52, hits give low values 0.792 | S. cerevisiae deletion strains, locus YML120C, strain ndi1, hits give low values 0.723 | S. cerevisiae deletion strains, locus YML124C, strain tub3, hits give low values 0.787 | S. cerevisiae deletion strains, locus YMR058W, strain fet3, hits give low values 0.79 | S. cerevisiae deletion strains, locus YMR078C, strain ctf18, hits give low values 0.761 | S. cerevisiae deletion strains, locus YMR125W, strain sto1, hits give low values 0.781 | S. cerevisiae deletion strains, locus YMR129W, hits give low values 0.823 | S. cerevisiae deletion strains, locus YMR205C, strain PFK2, hits give low values 0.673 | S. cerevisiae deletion strains, locus YMR223W, strain ubp8, hits give low values 0.795 | S. cerevisiae deletion strains, locus YMR231W, strain pep5, hits give low values 0.813 | S. cerevisiae deletion strains, locus YMR263W, strain SAP30, hits give low values 0.824 | S. cerevisiae deletion strains, locus YMR307W, strain GAS1, hits give low values 0.557 | S. cerevisiae deletion strains, locus YNL067W, strain RPL9B, hits give low values 0.846 | S. cerevisiae deletion strains, locus YNL071W, strain lat1, hits give low values 0.569 | S. cerevisiae deletion strains, locus YNL153C, strain GIM3, hits give low values 0.849 | S. cerevisiae deletion strains, locus YNL183C, strain NPR1, hits give low values 0.641 | S. cerevisiae deletion strains, locus YNL209W, strain ssb2, hits give low values 0.869 | S. cerevisiae deletion strains, locus YNL233W, strain BNI4, hits give low values 0.797 | S. cerevisiae deletion strains, locus YNL248C, strain rpa49, hits give low values 0.886 | S. cerevisiae deletion strains, locus YNL271C, strain bni1, hits give low values 0.919 | S. cerevisiae deletion strains, locus YNL298W, strain CLA4, hits give low values 0.842 | S. cerevisiae deletion strains, locus YNL307C, strain MCK1, hits give low values 0.437 | S. cerevisiae deletion strains, locus YNL322C, strain KRE1 (second series), hits give low values 0.856 | S. cerevisiae deletion strains, locus YNL322C, strain KRE1, hits give low values 0.876 | S. cerevisiae deletion strains, locus YNR049C, strain mso1, hits give low values 0.822 | S. cerevisiae deletion strains, locus YNR052C, strain pop2, hits give low values 0.821 | S. cerevisiae deletion strains, locus YOL147C, strain pex11, hits give low values 0.765 | S. cerevisiae deletion strains, locus YOR001W, strain rrp6, hits give low values 0.8 | S. cerevisiae deletion strains, locus YOR061W, strain CKA2, hits give low values 0.852 | S. cerevisiae deletion strains, locus YOR069W, strain VPS5, hits give low values 0.864 | S. cerevisiae deletion strains, locus YOR070C, strain gyp1, hits give low values 0.802 | S. cerevisiae deletion strains, locus YOR080W, strain dia2, hits give low values 0.855 | S. cerevisiae deletion strains, locus YOR083W, strain WHI5, hits give low values 0.767 | S. cerevisiae deletion strains, locus YOR106W, strain vam3, hits give low values 0.745 | S. cerevisiae deletion strains, locus YOR136W, strain idh2, hits give low values 0.893 | S. cerevisiae deletion strains, locus YOR144C, strain elg1, hits give low values 0.812 | S. cerevisiae deletion strains, locus YOR184W, strain ser1, hits give low values 0.578 | S. cerevisiae deletion strains, locus YOR231W, strain MKK1, hits give low values 0.644 | S. cerevisiae deletion strains, locus YOR265W, strain rbl2, hits give low values 0.828 | S. cerevisiae deletion strains, locus YOR270C, strain vph1, hits give low values 0.565 | S. cerevisiae deletion strains, locus YOR290C, strain snf2, hits give low values 0.716 | S. cerevisiae deletion strains, locus YOR316C, strain cot1, hits give low values 0.79 | S. cerevisiae deletion strains, locus YPL051W, strain arl3, hits give low values 0.656 | S. cerevisiae deletion strains, locus YPL078C, strain atp4, hits give low values 0.646 | S. cerevisiae deletion strains, locus YPL240C, strain hsp82, hits give low values 0.831 | S. cerevisiae deletion strains, locus YPL241C, strain CIN2, hits give low values 0.852 | S. cerevisiae deletion strains, locus YPL256C, strain CLN2, hits give low values 0.643 | S. cerevisiae deletion strains, locus YPR119W, strain clb2, hits give low values 0.779 | S. cerevisiae deletion strains, locus YPR163C, strain tif3, hits give low values 0.784 | S. cerevisiae deletion strains, locus YPR167C, strain met16, hits give low values 0.805 | S. cerevisiae deletion strains, strain wtn01, hits give low values 0.8 | S. cerevisiae strains, strain wild type, hits give low values 0.857
